The values below come from paper PMC11062922 (Nature Chemical Biology, 2023).

The structures appear in SMILES notation. Read-outs that look alike come from different tables or passages of the source.

Holding throughout (set-up): species or system human, MV4-11 + K-562 + COLO205 + SK-N-BE2 + OVCAR-8
One assay has as its system ACVR1B. The settings on record: read-out: apparent Kd, n = 1.
Another assay deals with ACVR1. Particulars: read-out: apparent Kd, n = 1.
Another assay relates to ACVR2B. The settings on record: read-out: apparent Kd; compound concentrations: 100 nM and 1000 nM (sheet 'Samples'), CATDS: 2.6273503134627601E-2; n = 1.
The next assay relates to BCR. The settings on record: read-out: apparent Kd, n = 1.
The subject of a further assay is BMPR1B. Particulars: read-out: apparent Kd; compound concentrations: 100 nM and 1000 nM (sheet 'Samples'), CATDS: 2.4616373356857599E-2; n = 1.
The next assay deals with BRAF. The settings on record: read-out: apparent Kd; compound concentrations: 100 nM and 1000 nM (sheet 'Samples'), CATDS: 1.9586867815954801E-2; n = 1.
In another assay the test system is BUB1. Particulars: read-out: apparent Kd; compound concentrations: 100 nM and 1000 nM (sheet 'Samples'), CATDS: 2.2537896529622702E-2; n = 1.
In a further assay the test system is CIT. The settings on record: read-out: apparent Kd; compound concentrations: 100 nM and 1000 nM (sheet 'Samples'), CATDS: 2.75730146177765E-2; n = 1.
The next assay concerns CSNK1A1. Particulars: read-out: apparent Kd; compound concentrations: 100 nM and 1000 nM (sheet 'Samples'), CATDS: 2.3707563911338599E-2; n = 1.
The test system of a further assay is CSNK1D. Particulars: read-out: apparent Kd; compound concentrations: 100 nM and 1000 nM (sheet 'Samples'), CATDS: 4.2810001426460499E-2; n = 1.
The subject of another assay is CSNK1E. The settings on record: read-out: apparent Kd; compound concentrations: 100 nM and 1000 nM (sheet 'Samples'), CATDS: 3.2440470018423401E-2; n = 1.
A further assay concerns EPHA1. The settings on record: read-out: apparent Kd; compound concentrations: 100 nM and 1000 nM (sheet 'Samples'), CATDS: 3.1864310867846697E-2; n = 1.
A further assay deals with FRK. The settings on record: read-out: apparent Kd; compound concentrations: 100 nM and 1000 nM (sheet 'Samples'), CATDS: 4.4669706945154999E-2; n = 1.
The test system of a further assay is FYN. Particulars: read-out: apparent Kd; compound concentrations: 100 nM and 1000 nM (sheet 'Samples'), CATDS: 2.2205933689287499E-2; n = 1.
In a further assay the test system is MAPK14. The settings on record: read-out: apparent Kd; compound concentrations: 100 nM and 1000 nM (sheet 'Samples'), CATDS: 3.89835717032921E-2; n = 1.
In the next assay the test system is MAPK9. The settings on record: read-out: apparent Kd; compound concentrations: 100 nM and 1000 nM (sheet 'Samples'), CATDS: 1.8300020860960699E-2; n = 1.
A further assay deals with MAPKAPK2. The settings on record: read-out: apparent Kd; compound concentrations: 100 nM and 1000 nM (sheet 'Samples'), CATDS: 2.4524702318677E-2; n = 1.
The test system of another assay is PKN3. The settings on record: read-out: apparent Kd; compound concentrations: 100 nM and 1000 nM (sheet 'Samples'), CATDS: 0.20654584562915099; n = 1.
For a further assay, the system named is PRKCI. The settings on record: read-out: apparent Kd; compound concentrations: 100 nM and 1000 nM (sheet 'Samples'), CATDS: 3.04574994167322E-2; n = 1.
Another assay deals with PRKD2. The settings on record: read-out: apparent Kd; compound concentrations: 100 nM and 1000 nM (sheet 'Samples'), CATDS: 2.0032181023514398E-2; n = 1.
The subject of the next assay is PTK6. Particulars: read-out: apparent Kd; compound concentrations: 100 nM and 1000 nM (sheet 'Samples'), CATDS: 3.9660106147075401E-2; n = 1.
Another assay deals with RET. Particulars: read-out: apparent Kd; compound concentrations: 100 nM and 1000 nM (sheet 'Samples'), CATDS: 0.10726511440353401; n = 1.
For another assay, the system named is RIPK2. Particulars: read-out: apparent Kd; compound concentrations: 100 nM and 1000 nM (sheet 'Samples'), CATDS: 0.143338451264474; n = 1.
The next assay has as its system RIPK3. The settings on record: read-out: apparent Kd; compound concentrations: 100 nM and 1000 nM (sheet 'Samples'), CATDS: 5.5820006344930999E-2; n = 1.
For a further assay, the system named is RPS6KB1. The settings on record: read-out: apparent Kd; compound concentrations: 100 nM and 1000 nM (sheet 'Samples'), CATDS: 1.9963914199749098E-2; n = 1.
A further assay has as its system SIK2. Particulars: read-out: apparent Kd; compound concentrations: 100 nM and 1000 nM (sheet 'Samples'), CATDS: 2.1322969574131299E-2; n = 1.
The next assay relates to SIK3. Particulars: read-out: apparent Kd; compound concentrations: 100 nM and 1000 nM (sheet 'Samples'), CATDS: 2.2436255384138602E-2; n = 1.
The next assay concerns SLK. Particulars: read-out: apparent Kd; compound concentrations: 100 nM and 1000 nM (sheet 'Samples'), CATDS: 3.1142117408046201E-2; n = 1.
Another assay relates to STK10. The settings on record: read-out: apparent Kd; compound concentrations: 100 nM and 1000 nM (sheet 'Samples'), CATDS: 2.2718990110139101E-2; n = 1.
A further assay relates to TGFBR1. Particulars: read-out: apparent Kd, n = 1.
Another assay concerns TGFBR2. The settings on record: read-out: apparent Kd; compound concentrations: 100 nM and 1000 nM (sheet 'Samples'), CATDS: 8.8931452038097006E-2; n = 1.
Another assay has as its system TNIK. Particulars: read-out: apparent Kd; compound concentrations: 100 nM and 1000 nM (sheet 'Samples'), CATDS: 1.9385936597074001E-2; n = 1.
The test system of the next assay is BMPR1A. The settings on record: read-out: apparent Kd; compound concentrations:100 nM and 1000 nM (sheet 'Samples'); n = 1.
The subject of another assay is CSNK2A1;CSNK2A3. The settings on record: read-out: apparent Kd; compound concentrations:100 nM and 1000 nM (sheet 'Samples'); n = 1.
Another assay concerns CSNK2A2. Particulars: read-out: apparent Kd; compound concentrations:100 nM and 1000 nM (sheet 'Samples'); n = 1.
A further assay relates to GSK3A. The settings on record: read-out: apparent Kd; compound concentrations:100 nM and 1000 nM (sheet 'Samples'); n = 1.
The subject of another assay is GSK3B. The settings on record: read-out: apparent Kd; compound concentrations:100 nM and 1000 nM (sheet 'Samples'); n = 1.
For another assay, the system named is JAK2. The settings on record: read-out: apparent Kd; compound concentrations:100 nM and 1000 nM (sheet 'Samples'); n = 1.
Setting [1] is: compound concentrations:100 nM and 1000 nM (sheet 'Samples').

Turning to `CC(C)(CN)c1nc(-c2ccc(Cl)c(O)c2)c(-c2ccncc2)[nH]1.O=C(O)C(F)(F)F` [SB-477794-AAA], the potency estimated from few doses in the assay on ACVR1B (compound concentrations: 100 nM and 1000 nM (sheet 'Samples'), CATDS: 5.2307110654739801E-2) was 55.4 nM; in the assay on ACVR1 (compound concentrations: 100 nM and 1000 nM (sheet 'Samples'), CATDS: 1.9559764953072701E-2) it was 1330 nM; in the assay with ACVR2B, 388 nM; in the assay with BCR (compound concentrations: 100 nM and 1000 nM (sheet 'Samples'), CATDS: 2.1537689296735201E-2), 833 nM; in the assay on BMPR1B, 488 nM; in the assay on BRAF, 1320 nM. The potency estimated from few doses is 687 nM in the assay with BUB1; 330 nM in the assay with CIT; 562 nM with CSNK1A1; 92.5 nM with CSNK1D; 199 nM in the assay on CSNK1E; 210 nM in the assay on EPHA1. Moreover, the potency estimated from few doses in the assay on FRK was 82.8 nM; with FYN, 730 nM; with MAPK14, 119 nM; in the assay with MAPK9 it was 2000 nM; in the assay on MAPKAPK2, 495 nM; in the assay on PKN3, 2.21 nM. Besides, the potency estimated from few doses in the assay on PRKCI was 241 nM; with PRKD2, 1170 nM; with PTK6 it was 113 nM; in the assay with RET, 9.97 nM; with RIPK2 it was 5.13 nM; in the assay with RIPK3 it was 47.1 nM. Further, the potency estimated from few doses in the assay on RPS6KB1 was 1200 nM; in the assay with SIK2, 871 nM; with SIK3, 699 nM; in the assay with SLK, 225 nM; in the assay on STK10, 665 nM; in the assay on TGFBR1 (compound concentrations: 100 nM and 1000 nM (sheet 'Samples'), CATDS: 5.82262421070339E-2), 42.5 nM. Further, the potency estimated from few doses in the assay with TGFBR2 is 15.4 nM; in the assay with TNIK, 1400 nM.
Take `COc1cccc(-n2ncc3c(N/N=C/c4ccncc4)ncnc32)c1` [GW784752X]: the potency estimated from few doses with ACVR1B (setting [1]) is 725 nM; in the assay with ACVR1 (setting [1]), 119 nM; with BCR (setting [1]) it was 641 nM; with BMPR1A, 1130 nM; with CSNK2A1;CSNK2A3 it was 882 nM; with CSNK2A2, 252 nM. Also, the potency estimated from few doses in the assay with GSK3A was 47.2 nM; with GSK3B, 75.6 nM; with JAK2, 603 nM; in the assay on TGFBR1 (setting [1]), 1520 nM.
